Source: PubChem (ICCB-Longwood Screening Facility, Harvard Medical School)
Rows were chosen to be rich in hits. Some 1.5% of all compounds tested hit in one or more screens of this group.
Mtb MenB inh: inhibitors of Mycobacterium tuberculosis MenB enzyme | inhibition, % (concentration not given with the values) | actives 0.43% (n = 100,000) | MenB enzyme assay, absorbance read-out | AID 540299; in the data active means inhibition above about 21%, passing the limit was not always enough
AID504770: E. coli YBA685 growth inhibition, screen for V. cholerae RctB inhibitors | E. coli YBA685 rctB-dependent plasmid, OD600 growth, 3 h; hits give low values | z-score (test concentration not listed) | actives 0.27% (n = 130,000); in the data active means z-score below about -2, passing the limit was not always enough
Polio RdRp inh: poliovirus RNA polymerase inhibition; poliovirus polymerase elongation, fluorescence polarization; hits give low values; % elongation, % (compound at 16.7 µg/mL); actives 0.66% (n = 150,000); AID 588519; in the data active means % elongation below about 90%
Target sequence (P03300 1749-2209 limits assumed): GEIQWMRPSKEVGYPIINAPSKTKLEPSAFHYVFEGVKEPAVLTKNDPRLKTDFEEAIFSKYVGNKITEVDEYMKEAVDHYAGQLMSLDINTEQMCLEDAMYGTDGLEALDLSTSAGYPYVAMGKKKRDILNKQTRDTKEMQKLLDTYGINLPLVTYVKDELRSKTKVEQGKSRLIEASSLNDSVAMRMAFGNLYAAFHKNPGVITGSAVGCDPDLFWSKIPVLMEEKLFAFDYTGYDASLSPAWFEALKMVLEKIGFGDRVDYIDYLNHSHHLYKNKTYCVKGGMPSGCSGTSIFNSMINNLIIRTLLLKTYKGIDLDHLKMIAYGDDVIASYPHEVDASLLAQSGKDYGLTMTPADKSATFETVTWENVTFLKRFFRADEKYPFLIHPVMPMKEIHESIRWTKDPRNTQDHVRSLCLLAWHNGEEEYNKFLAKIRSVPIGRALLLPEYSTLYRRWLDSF
Mtb MbtI inh: inhibitors of Mycobacterium tuberculosis siderophore enzyme MbtI | actives 0.89% (n = 100,000) | purified MbtI enzyme, fluorescence intensity read-out | inhibition, % (concentration not given with the values) | AID 493033 | P9WFX0; in the data active means inhibition mostly above about 56%, no sharp cut-off; inactive means mostly below about 77%
The depositor's hits bear a star.

How did Nc1n[nH]c2cc(=O)[nH]c(O)c12 do in these assays?
Mtb MenB inh: -44.1; AID504770: 1.5; Polio RdRp inh: 5.0*; Mtb MbtI inh: 5.4

Results for COC(=O)CC1SC(=O)NC1=S (stereo not given) ?
Mtb MenB inh: -51.7; AID504770: -2.7; Polio RdRp inh: 60.0; Mtb MbtI inh: 83.7*

What do the screens show for `COc1ccc(C(=O)N2c3ccccc3CC2C)cc1` (stereo not given)?
Mtb MenB inh: 31.6*; AID504770: 0.6; Polio RdRp inh: 101.0; Mtb MbtI inh: 2.2

What do the screens show for `CCOC(=O)Cn1cc(/C=C2\C(=O)NC(=O)N(c3ccc(F)cc3)C2=O)c2ccccc21`?
Mtb MenB inh: -29.7; AID504770: -0.85; Polio RdRp inh: 68.0; Mtb MbtI inh: -3.6

Results for COC(=O)c1cccc(NC(N)=O)c1 ?
Mtb MenB inh: -34.3; AID504770: -1.1; Polio RdRp inh: 106.0; Mtb MbtI inh: 62.3

What do the screens show for `COc1cc(Cl)c(C)cc1NC(=S)N(Cc1ccccc1C)CC1CCC(C(=O)O)CC1` (stereo not given)?
Mtb MenB inh: -11.5; AID504770: -0.2; Polio RdRp inh: 98.0; Mtb MbtI inh: 52.5*

How did CC1CN(c2nnc(-c3cccs3)c3ccccc23)CC(C)O1 (stereo not given) do in these assays?
Mtb MenB inh: 1.6; AID504770: -2.55*; Polio RdRp inh: 105.0; Mtb MbtI inh: -5.5

What do the screens show for `Cn1c(=NC(=O)c2ccc(N3C(=O)CCC3=O)cc2)sc2ccccc21`?
AID504770: 0.15

What do the screens show for `N=C(N)SCCCc1nc2ccccc2[nH]1`?
Mtb MenB inh: 1.7; AID504770: -0.15; Polio RdRp inh: 102.0; Mtb MbtI inh: 9.8

Results for CCOC(=O)c1c(N2C(=O)CCC2=O)sc2c1CCCC2 ?
AID504770: 0.9

Results for CCOc1cc2c(cc1OCC)C1C(C(=O)NCCC(C)C)c3ccccc3C(=O)N1CC2 (stereo not given) ?
Mtb MenB inh: -12.0; AID504770: -2.9*; Polio RdRp inh: 102.0; Mtb MbtI inh: 12.8

What do the screens show for `Cc1ccc(OC(=O)c2cccnc2)cc1`?
Mtb MenB inh: 51.9*; AID504770: 1.7; Polio RdRp inh: 102.0; Mtb MbtI inh: 1.5

How did CCc1ccc(S(=O)(=O)/N=C2\C=CC(=O)c3ccccc32)cc1 do in these assays?
Mtb MenB inh: -41.1; AID504770: 1.65; Polio RdRp inh: 74.0*; Mtb MbtI inh: 64.1

How did Cc1ccc2c(c1)N(C(=O)CSc1nc3ncccc3[nH]1)CCO2 do in these assays?
Mtb MenB inh: -25.4; AID504770: 0.1; Polio RdRp inh: 101.0; Mtb MbtI inh: 2.4

How did COCCn1c(=S)[nH]c2sc(C)c(C)c2c1=O do in these assays?
Mtb MenB inh: -48.0; AID504770: 0.15; Polio RdRp inh: 80.0*; Mtb MbtI inh: 100.5*

How did CCN(CC)S(=O)(=O)c1cccc(-c2nnc(SCc3c(C)noc3C)n2CCc2ccccc2)c1 do in these assays?
Mtb MenB inh: -5.7; AID504770: 2.05; Polio RdRp inh: 107.0; Mtb MbtI inh: 26.1

What do the screens show for `CCc1ccc(-n2c(=S)sc3c(=O)n(-c4ccccc4)c(SCC#N)nc32)cc1`?
Mtb MenB inh: -37.6; AID504770: 1.35; Polio RdRp inh: 104.0; Mtb MbtI inh: -0.3

Results for Cc1sc2nc(CCl)[nH]c(=O)c2c1-c1ccccc1 ?
AID504770: 0.5; Polio RdRp inh: 89.0*; Mtb MbtI inh: 81.5*

Results for COc1ccc(C(=O)Nc2nccs2)cc1OC ?
Mtb MenB inh: -12.8; AID504770: 0; Polio RdRp inh: 99.0; Mtb MbtI inh: -4.1

How did CCO/C=C1/C(=O)N(C)C(=O)c2ccccc21 do in these assays?
Mtb MenB inh: 10.2; AID504770: -0.55; Polio RdRp inh: 17.0; Mtb MbtI inh: 23.4

How did Cc1cccn(Cc2c(Cl)cccc2Cl)c1=O do in these assays?
Mtb MenB inh: -11.4; AID504770: 0.05; Polio RdRp inh: 108.0; Mtb MbtI inh: 11.4

What do the screens show for `O=c1c(=N\O)/c(=N/O)c(=O)c2ccccc12`?
Mtb MenB inh: -12.4; AID504770: -5.3*; Polio RdRp inh: 60.0*; Mtb MbtI inh: 25.0

Results for Clc1ccc(CN2COc3ccc(Cl)cc3C2)cc1 ?
Mtb MenB inh: -7.6; AID504770: -1.1; Polio RdRp inh: 101.0

How did COc1ccc(OC(=O)C2CCN(S(=O)(=O)c3cccc4nsnc34)CC2)cc1 do in these assays?
Mtb MenB inh: -8.2; AID504770: 2.95; Polio RdRp inh: 107.0; Mtb MbtI inh: -8.7

Results for COc1ccc(OCCCC(=O)N2CCN(S(=O)(=O)c3ccccc3C(F)(F)F)CC2)cc1 ?
Mtb MenB inh: -5.2; AID504770: -0.85; Polio RdRp inh: 102.0; Mtb MbtI inh: -7.5

What do the screens show for `O=C(COC(=O)c1ccc(Cl)s1)c1ccc2[nH]c(=O)[nH]c2c1`?
Mtb MenB inh: -12.4; AID504770: 0.4; Polio RdRp inh: 79.0*; Mtb MbtI inh: 5.2

Results for O=C1c2ccccc2C(=O)c2c1oc1c3c(ccc21)OCN(CCCN1CCOCC1)C3 ?
Mtb MenB inh: -14.1; AID504770: -0.8; Polio RdRp inh: 86.0*; Mtb MbtI inh: -2.6

How did CC1=CC(C)=NC2Nc3c(C)cc(C)cc3C(=N)C12 (stereo not given) do in these assays?
Mtb MenB inh: -278.9; AID504770: 0.05; Polio RdRp inh: 86.0*; Mtb MbtI inh: 51.7

What do the screens show for `O=c1[nH]c(SCc2ccccc2)nc2ccccc12`?
AID504770: 0.5; Mtb MbtI inh: 40.0

What do the screens show for `CS(=O)(=O)c1nc(-c2ccc(Br)cc2)n[nH]1`?
Mtb MenB inh: 14.9; AID504770: -0.55; Polio RdRp inh: 100.0; Mtb MbtI inh: 89.7*

What do the screens show for `O/N=C1/c2ccccc2/C(=N/O)C1c1ccc(Cl)cc1`?
Mtb MenB inh: -1.9; AID504770: -0.1; Polio RdRp inh: 102.0; Mtb MbtI inh: -4.8

What do the screens show for `O=C(OCc1cc(=O)oc2cc(O)ccc12)c1cc(Br)ccc1O`?
Mtb MenB inh: 1.7; AID504770: -0.55; Polio RdRp inh: 103.0; Mtb MbtI inh: -97.4

How did COc1ccc2c(c1)Cc1sc(NC(=O)c3ccccc3)nc1-2 do in these assays?
AID504770: 0.6

What do the screens show for `CN(C)CCCN1C(=O)C(=O)/C(=C(/O)c2ccc(S(=O)(=O)N(C)C)cc2)C1c1ccccc1` (stereo not given)?
Mtb MenB inh: 4.6; AID504770: -0.05; Polio RdRp inh: 101.0; Mtb MbtI inh: 7.8

Results for COc1cccc(N2CC(NC(=O)/C=C\c3ccc4c(c3)OCO4)CC2=O)c1 (stereo not given) ?
Polio RdRp inh: 81.0*

Results for O=C(Oc1ccccc1-c1nnco1)c1ccc(C(F)(F)F)cc1 ?
Mtb MenB inh: -79.6; AID504770: -0.55; Polio RdRp inh: 105.0; Mtb MbtI inh: -104.2

What do the screens show for `[O-]c1n[n+](-c2ccccc2)no1`?
Mtb MenB inh: -0.6; AID504770: -3.05*; Polio RdRp inh: 96.0

How did C=CCn1c(C(C)Oc2ccc(Cl)cc2)n[nH]c1=S (stereo not given) do in these assays?
Mtb MenB inh: -13.9; AID504770: 1.9; Polio RdRp inh: 102.0; Mtb MbtI inh: 65.2*

Results for NC(=S)C(=S)N1CCOCC1 ?
Mtb MenB inh: 30.4; AID504770: 2.2; Polio RdRp inh: 102.0; Mtb MbtI inh: 20.1

Results for O=C(O)/C=C\C(=O)NC1CCN(Cc2ccccc2)CC1 ?
Mtb MenB inh: -5.3; AID504770: -0.1; Polio RdRp inh: 102.0; Mtb MbtI inh: 2.2

Results for O=C1[C@H]2CSC3(C(=O)c4ccccc4C3=O)N2C(=O)[C@H]2CSC3(C(=O)c4ccccc4C3=O)N12 ?
Mtb MenB inh: -4.9; AID504770: -0.35; Polio RdRp inh: 99.0; Mtb MbtI inh: 99.8*

What do the screens show for `Clc1ccc(NCCC2=CCCCC2)nn1`?
Mtb MenB inh: 33.8*; AID504770: 0.25; Polio RdRp inh: 100.0; Mtb MbtI inh: 6.0
